Test [1] is described as follows: qHTS assay for small molecule agonists of the p53 signaling pathway (AID 651631; calls by dose curve; note: nearly all actives have a fitted effect of over 15% in size). A digest of the protocol: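 We treat p53RE-bla HCT-116 cells with compounds for 16 h at 37 °C, add LiveBLAzer B/G FRET substrate for 2 h at room temperature, and measure fluorescence intensity.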
(In general: qHTS replaces the single test concentration by a dilution series.)

Test [2] can be described thus: qHTS assay for small molecules that induce genotoxicity in human embryonic kidney cells expressing luciferase-tagged ATAD5 (AID 651632). Note: nearly all actives have a fitted effect of over 15% in size. The method in brief: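 Increased luciferase signal from ATAD5-tagged reporter cells indicates DNA-damage-driven ATAD5 induction. HEK293T cells are treated for 16 hr at 37C before detection with Amplite.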
The nature of test [3]: qHTS assay for small molecules that induce genotoxicity in human embryonic kidney cells expressing luciferase-tagged ATAD5 - cell viability (AID 651634; calls by dose curve; note: nearly all actives have a fitted effect of over 25% in size). A digest of the protocol: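 Cytotoxicity counterscreen in HEK293T cells bearing an ATAD5-luciferase reporter: live-cell protease activity measured by CellTiter-Fluor fluorescence after 15.5 hr compound exposure.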
The nature of test [4]: qHTS assay for small molecule disruptors of the mitochondrial membrane potential - cell viability (AID 720634; calls by dose curve;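 note: human HepG2 liver cancer cells; series mostly up to about 83 µM; nearly all actives have a fitted effect of over 20% in size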). A digest of the protocol: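 After overnight attachment at 37 C, HepG2 cells received compound or DMSO vehicle for 1 hr. Viability is then taken from ATP-driven luminescence following a 30 min room-temperature CellTiter-Glo step.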
A short description of test [5]: qHTS assay for small molecule disruptors of the mitochondrial membrane potential (AID 720635). Note: potency is the fitted concentration of half-maximal effect. The method in brief: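 HepG2 cells exposed to compound 1 hr at 37C, then Mito-MPS dye 30 min. Ratio read of aggregate (540/590 nm) versus monomer (490/535 nm) fluorescence.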
Test [6] in a line: qHTS assay to test for compound auto fluorescence at 590 nm (red) in HepG2 cells (AID 720674). The method in brief: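 Fluorescence at 590 nm emission following 540 nm excitation was recorded from HepG2 wells one hour after compound transfer, with DMSO-only wells as vehicle and Rose Bengal sodium equivalency as the scale.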
Test [7] in a line: qHTS assay to test for compound auto fluorescence at 535 nm (green) in HepG2 cells (AID 720675).
Test [8] is described as follows: qHTS assay to test for compound auto fluorescence at 460 nm (blue) in HEK293 cells (AID 720678). The method in brief:
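Triamterene serves as the blue fluorophore standard. Compound signal at 405/460 nm is read in HEK293 wells (2,000 cells, 10% dialyzed FBS) after overnight treatment at 37C.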

Test [9] can be described thus: qHTS assay to test for compound auto fluorescence at 590 nm (red) in HEK293 cells (AID 720679). A digest of the protocol:
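We plated HEK293 cells in 10% dialyzed FBS medium, let them adhere for 4-5 hr, then added 23 nL compound. Overnight at 37C and 5% CO2 preceded fluorescence measurement at 540/590nm.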

Test [10] is described as follows: qHTS assay to test for compound auto fluorescence at 535 nm (green) in HEK293 cells (AID 720680).
The nature of test [11]: qHTS assay to test for compound auto fluorescence at 535 nm (green) in HEK293 cell free culture (AID 720682). A digest of the protocol:
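Green-channel intensity (Ex/Em 485/535 nm) was recorded from compound-treated wells containing only DMEM with 10% FBS. Fluorescein provided the equivalency standard.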

The nature of test [12]: qHTS assay to test for compound auto fluorescence at 590 nm (red) in HEK293 cell free culture (AID 720683). The method in brief: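 Cell-free wells of DMEM with 10% FBS received compound, and intrinsic fluorescence was read at excitation/emission 540/590 nm. Values expressed as equivalence to Rose Bengal sodium.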
The nature of test [13]: qHTS assay to test for compound auto fluorescence at 590 nm (red) in HepG2 cell free culture (AID 720684). A digest of the protocol: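 Compound was pinned into wells holding MEM with 10% FBS and no cells, and red fluorescence was read at Ex/Em 540/590 nm. Signal is expressed as auto fluorescence equivalency relative to Rose Bengal sodium.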
Test [14] is described as follows: qHTS assay to test for compound auto fluorescence at 460 nm (blue) in HepG2 cell free culture (AID 720685). A digest of the protocol: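 Compound (23 nL) or DMSO pinned into cell-free MEM with 10% FBS; blue fluorescence read at 405/460 nm excitation/emission, expressed as auto-fluorescence equivalency to triamterene.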
Test [15] in a line: qHTS assay to test for compound auto fluorescence at 535 nm (green) in HepG2 cell free culture (AID 720686).
Test [16] is described as follows: qHTS assay to test for compound auto fluorescence at 460 nm (blue) in HepG2 cells (AID 720687). The method in brief:
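HepG2 cells in MEM with 10% FBS, attached overnight at 37 C, were exposed to compound or DMSO for 1 hr at 37 C, 5% CO2. Blue fluorescence was read at 405/460 nm, with triamterene as reference fluorophore.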

In test [17] the target is Glucocorticoid receptor (Homo sapiens) (UniProt P04150). Nature of the test: qHTS assay to identify small molecule agonists of the glucocorticoid receptor (GR) signaling pathway (AID 720691; active = well fitted activation curve with a large enough effect in the signal ratio in the repeat runs, not every such curve was filed as active; the % refers to the signal ratio). A digest of the protocol:
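Agonist mode in a HeLa line carrying a GRE-controlled beta-lactamase reporter. Compounds act for 18 h at 37 C before a 2 h room-temperature FRET substrate step and fluorescence reading.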

Test [18] can be described thus: qHTS assay for small molecule agonists of the p53 signaling pathway - cell viability (AID 651633; calls by dose curve;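 note: p53RE-bla HCT reporter cells with a stable beta-lactamase p53 reporter; series mostly up to about 83 µM; nearly all actives have a fitted effect of over 30% in size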). The method in brief: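 p53RE-bla cells were treated with compound for 16 hours at 37 C. Cytotoxicity was then measured as CellTiter-Glo luminescence after 30 min at room temperature.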
Test [19] is described as follows: qHTS assay to test for compound auto fluorescence at 460 nm (blue) in HEK293 cell free culture (AID 720681). A digest of the protocol:
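Compounds were added to cell-free DMEM with 10% FBS and fluorescence read directly. The blue channel used 405 nm excitation and 460 nm emission, with triamterene as the reference fluorophore.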

Each structure is given as a SMILES string. A number with no mark means an inactive call. Inconclusive results are not listed. Active and inactive are the calls of the source. Unless noted, calls come from the whole dose curve; as a rule, active = well fitted curve in the direction sought with a large enough effect in the repeat runs; inconclusive = weak or mixed curves; inactive = no such curve, though single readings can be large; an effect the other way counts as inactive or inconclusive.
% is set by controls: 0 for no effect and ±100 for the full control effect.

Chain of Glucocorticoid receptor (Homo sapiens) (P04150 whole entry, looked up): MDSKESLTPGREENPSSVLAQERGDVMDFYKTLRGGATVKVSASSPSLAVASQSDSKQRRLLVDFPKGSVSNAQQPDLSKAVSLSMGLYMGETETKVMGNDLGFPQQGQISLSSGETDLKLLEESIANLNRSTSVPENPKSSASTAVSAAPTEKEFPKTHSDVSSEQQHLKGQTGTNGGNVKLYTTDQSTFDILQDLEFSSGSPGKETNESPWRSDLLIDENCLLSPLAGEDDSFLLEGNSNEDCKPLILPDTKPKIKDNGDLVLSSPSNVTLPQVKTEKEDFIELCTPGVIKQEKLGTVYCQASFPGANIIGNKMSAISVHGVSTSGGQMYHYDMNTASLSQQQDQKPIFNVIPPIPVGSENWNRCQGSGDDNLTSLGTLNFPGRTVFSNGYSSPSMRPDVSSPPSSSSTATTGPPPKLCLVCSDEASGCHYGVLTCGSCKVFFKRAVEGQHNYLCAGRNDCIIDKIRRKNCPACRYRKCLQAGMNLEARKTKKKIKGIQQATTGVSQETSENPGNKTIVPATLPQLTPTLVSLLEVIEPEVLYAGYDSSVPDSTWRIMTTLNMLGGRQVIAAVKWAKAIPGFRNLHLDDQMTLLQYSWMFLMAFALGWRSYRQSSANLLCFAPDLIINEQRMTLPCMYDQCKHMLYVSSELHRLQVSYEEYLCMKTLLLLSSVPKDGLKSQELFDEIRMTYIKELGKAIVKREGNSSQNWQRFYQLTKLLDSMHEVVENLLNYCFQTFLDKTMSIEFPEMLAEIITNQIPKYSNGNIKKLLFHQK

In the case of `CCCCCCCCCCCCCCCCCCOCCO`, the call in test [1], in test [2] and in test [4] was inactive. In addition, the Potency entry in test [3], in [5] and in [17] was “inactive” in each case. The fluorescence, relative to Rose Bengal in test [6] was 0.105% [at 18.6 µM]. For the same compound, the fluorescence, % of fluorescein control in test [7] is 0.0331% [at 18.6 µM]; in test [15], -0.0027% [at 18.6 µM]. Further, in [8], the fluorescence, % of triamterene was -0.176% [at 18.6 µM]. Further, the fluorescence, % of fluorescent control was -0.175% [at 18.6 µM] in test [9], 0.138% [at 18.6 µM] in test [12], 0.0125% [at 18.6 µM] in test [14] and 0.0321% [at 18.6 µM] in test [16]. In test [10], the fluorescence, % of fluorescein was -0.0578% [at 18.6 µM]. The activity change in test [11] is -0.0191% [at 18.6 µM]. In test [13], the fluorescence, % of Rose Bengal was -0.0112% [at 18.6 µM].

Turning to `COC(C)(OC)OC`, the outcome in test [1], in [2], in test [4], in test [6], in [7] and in test [8] was inactive. The call in test [9], in test [10], in test [11], in [12], in [13] and in [14] was inactive. In addition, the result in [15] and in test [16] was inactive. Moreover, the Potency result in test [3] and in test [17] was “inactive” each time.

On to `CO[Si](CCCn1c(=O)n(CCC[Si](OC)(OC)OC)c(=O)n(CCC[Si](OC)(OC)OC)c1=O)(OC)OC`, for which the outcome in [2], in [18], in test [4], in test [6], in test [7] and in test [8] was inactive. Moreover, the outcome in [9], in [10], in test [19], in [11], in test [12] and in test [13] was inactive. Moreover, the compound was called inactive in test [14], in test [15] and in test [16]. Further, the Potency result in test [3] and in [5] was “inactive” throughout.

On to `Cc1ccccc1C(N)=O`, for which the compound was called inactive in test [1], in test [2], in test [4], in [6], in test [7] and in [8]. Further, the result in [10], in [19], in test [11], in test [12], in test [13] and in test [14] was inactive. In addition, the result in test [15] and in test [16] was inactive. The Potency result in test [5] and in [17] was “inactive” each time.

Regarding `c1ccc(B(c2ccccc2)c2ccccc2)cc1`, the result in test [1], in test [6], in [7], in test [8], in test [9] and in test [10] was inactive. The compound was classed as inactive in [11], in [12], in [13], in test [14], in test [15] and in test [16]. In addition, the Potency in test [5] was 61.1 µM (active). Also, in [17], the Potency result is “inactive”.

As to `C[C@]12CCC(=O)C=C1CC[C@H]1[C@@H]3CC[C@](O)(C(=O)CO)[C@@]3(C)C[C@H](O)[C@@]12F`, the result in [2], in test [18], in test [4], in test [6], in test [7] and in test [8] was inactive. Further, the outcome in test [9], in [10], in [19], in [11], in test [12] and in [13] was inactive. The compound was called inactive in test [14], in test [15] and in test [16]. Moreover, the Potency entry in test [3] and in test [5] was “inactive” in each case.

Turning to `Nc1nnnn1-c1ccccc1`, the result in test [1], in test [2], in [4], in test [7], in [8] and in [9] was inactive. The result in test [10], in test [19], in [11], in [12], in [13] and in test [14] was inactive. The outcome in test [15] and in test [16] was inactive. Further, the Potency entry in test [5] and in [17] was “inactive” each time.

As to `O=NN(CCCl)C(=O)NC1CCCCC1`, the outcome in test [2], in test [18], in [4], in test [6], in [7] and in [8] was inactive. In addition, the outcome in test [9], in test [10], in [19], in test [11], in [12] and in [13] was inactive. Further, the call in test [14], in test [15] and in [16] was inactive. In addition, the Potency entry in test [3] and in test [5] was “inactive” each time.

The record behind these values is PubChem BioAssay (Tox21).
